Assay outcomes (PubChem)
SNCA expr inhib: SNCA gene expression inhibition | HEK-293 SNCA-luciferase knock-in, luminescence, 24 h | Potency, µM (series often up to 57.2 µM), for the others: top-dose activity change, negative = inhibition, usual class: inhibitors | 140,000 compounds, 0.17% hits | AID 1671194;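 note: potency is the fitted concentration of half-maximal effect; plate controls were DMSO cells for no effect and cell-free wells for full effect; nearly all actives have a fitted effect of over 45% in size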
HEK293 viab: reduces viability of HEK-293 SNCA reporter cells. HEK-293-SNCA-luc viability, GF-AFC fluorescence, 24 h. Potency, µM (titrated, usually from 57.1 µM), without a hit: at the top dose activity change, negative = cytotoxicity, actives largely listed as cytotoxic. 150,000 compounds, 0.12% hits;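 note: potency is the fitted concentration of half-maximal effect; 0% = DMSO-treated cells and -100% = medium-only wells without cells; nearly all actives have a fitted effect of over 30% in size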
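Cytotoxicity counterscreen: after 24 h compound treatment of genome-edited SNCA-luciferase HEK-293 cells, live-cell protease substrate GF-AFC read by fluorescence after 30 min; activity scaled between DMSO (0%) and medium-only (-100%), curves Hill-fitted.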
IP6K1 inhibitor: blocks human inositol hexakisphosphate kinase 1. activity change, % (series mostly up to about 58 µM). AID 1645851. 140,000 compounds, 0.81% hits. Q92551. IP6K1 kinase, ADP-Glo luminescence, 2 h; active compounds read low; in the data active = activity change below about -25%; note: % is set by controls: 0 for no effect and ±100 for the full control effect
Target sequence (Q92551 whole entry, looked up): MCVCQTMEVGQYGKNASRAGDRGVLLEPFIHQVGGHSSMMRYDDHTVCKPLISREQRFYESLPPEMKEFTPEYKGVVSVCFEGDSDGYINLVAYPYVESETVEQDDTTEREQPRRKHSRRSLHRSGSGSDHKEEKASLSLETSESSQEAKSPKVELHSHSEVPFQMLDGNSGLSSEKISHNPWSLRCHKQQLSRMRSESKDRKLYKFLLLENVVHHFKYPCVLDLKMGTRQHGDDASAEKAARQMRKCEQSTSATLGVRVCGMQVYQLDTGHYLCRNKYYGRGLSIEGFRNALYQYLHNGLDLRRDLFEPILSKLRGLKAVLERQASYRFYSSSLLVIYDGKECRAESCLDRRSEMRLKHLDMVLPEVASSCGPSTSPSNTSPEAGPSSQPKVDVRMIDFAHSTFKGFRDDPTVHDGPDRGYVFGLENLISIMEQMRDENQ
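ADP-Glo luminescence measures ADP made by human IP6K1 during a 2 h RT reaction with ATP/IP6 (mix at 1.3 mM/130 uM); top library doses 57.5 and 19.1 uM final.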
KDM5B inh: inhibitors of human KDM5B histone demethylase; Q9UGL1; KDM5B demethylase, FDH-coupled NADH fluorescence (FDH is formaldehyde dehydrogenase); Potency, µM (highest dose often 57.7 µM), hits mostly inhibitors; 220,000 compounds, 2.6% hits; AID 1347165; note: potency is the fitted concentration of half-maximal effect; 0% is about no effect; nearly all actives have a fitted effect of over 70% in size
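Compound dilutions met 200 nM (final) KDM5BΔAP for 10 min at room temperature before substrate addition. The substrate mix held 12.5 µM H3K4me3 with cofactors 25 µM α-ketoglutarate and 50 µM Fe²⁺. NADH signal gain over 30 min defined activity.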
Starred values were filed as active, the others as inactive; [ ] = remark or other dose. In the library only some 2.8% were active in any assay of this set; here they are far more common. Unless noted, calls come from the whole dose curve; as a rule, active = well fitted curve in the direction sought with a large enough effect; inconclusive = small, poorly fitted or top-dose-only effect, or another doubt; inactive = no such curve, though single readings can be large; an effect the other way counts as inactive or inconclusive.

How did CN1CCN(c2nc3c(c(=O)n(C)c(=O)n3C)n2CC(=O)c2ccc(Cl)cc2)CC1 do in these assays?
KDM5B inh: inactive

What do the screens show for `COc1cccc(-c2ccccc2NC(=O)C2CCN(Cc3cc(OC)ccc3O)CC2)c1`?
SNCA expr inhib: -30%; HEK293 viab: -30%; IP6K1 inhibitor: 19; KDM5B inh: 16µM*

Results for CC(=O)c1cccc(S(=O)(=O)NCCC(=O)NCC2CCCCC2)c1 ?
KDM5B inh: inactive

Results for CCOc1nccn2c(-c3ccc(CNC(=O)Cn4cnnn4)cc3)cnc12 ?
SNCA expr inhib: 17%[87.6 µM]; HEK293 viab: -3%[87.6 µM]; IP6K1 inhibitor: -9; KDM5B inh: 40µM*

Results for Cc1c(Cl)c(C(F)(F)F)nn1CC(=O)Nc1ccc(Cl)cc1 ?
KDM5B inh: inactive

Results for CN(C)c1ccc(-c2nnnn2[C@H]2CO[C@H]3[C@@H]2OC[C@H]3OCc2ccccc2)cc1 ?
SNCA expr inhib: 4%[87.6 µM]; HEK293 viab: 3%[87.6 µM]; IP6K1 inhibitor: -1; KDM5B inh: 32µM*

Results for C=CCNC(=O)C(NC(=O)c1cccs1)C1CCN(C(=O)c2ccc(F)cc2)CC1 (stereo unspecified) ?
SNCA expr inhib: -20%; HEK293 viab: 3%; IP6K1 inhibitor: 12; KDM5B inh: 28µM*

What do the screens show for `CNC(=O)c1cc2cccnn2n1`?
SNCA expr inhib: 9%[87.6 µM]; HEK293 viab: 5%[87.6 µM]; IP6K1 inhibitor: -3; KDM5B inh: 32µM*

Results for COc1cccc(CNC(=O)c2cc(-c3c(C)cccc3C)nc3c2cnn3C)c1 ?
SNCA expr inhib: -28%; HEK293 viab: 6%; IP6K1 inhibitor: -5

Results for COc1ccc(C(=O)N[C@H]2C[C@H]3C(=O)Nc4ccccc4C(=O)N3C2)cc1 ?
SNCA expr inhib: -7%[87.6 µM]; HEK293 viab: inconclusive; IP6K1 inhibitor: -6; KDM5B inh: inactive

How did COc1cc(OC)cc(C(=O)N2CCCC3(C2)Nc2cccnc2NC3=NC2CCCC2)c1 (stereo unspecified) do in these assays?
SNCA expr inhib: 6%; HEK293 viab: -12%; IP6K1 inhibitor: 5; KDM5B inh: 28µM*

What do the screens show for `CN(C)CCOCC1(C)COc2ccc(C(=O)Nc3cccc(Cl)c3)cc2N1` (stereo unspecified)?
SNCA expr inhib: 158%[87.6 µM]; HEK293 viab: -3%[87.6 µM]; IP6K1 inhibitor: 1; KDM5B inh: 35µM*

What do the screens show for `Cc1nc(CN2Cc3nc(N(C)c4ccccc4)ccc3OCC2=O)cs1`?
SNCA expr inhib: -21%[87.6 µM]; HEK293 viab: -10%[87.6 µM]; IP6K1 inhibitor: 2; KDM5B inh: inconclusive

How did COc1ccc(CNC(=O)CCc2cn(Cc3cc(C)ccc3C)c3ccccc23)cc1OC do in these assays?
SNCA expr inhib: inconclusive; HEK293 viab: 5%; IP6K1 inhibitor: 32; KDM5B inh: inactive

What do the screens show for `COCCCNc1ncnc2sc3c(c12)CCNC3`?
SNCA expr inhib: inconclusive; HEK293 viab: 1%; IP6K1 inhibitor: 2; KDM5B inh: 25µM*

What do the screens show for `NC(=O)C1CCN(c2cc(-c3noc([C@@H]4CCCN4Cc4cccnc4)n3)ccn2)CC1`?
SNCA expr inhib: 29%[87.6 µM]; HEK293 viab: -4%[87.6 µM]; IP6K1 inhibitor: 17; KDM5B inh: 40µM*

How did CN(C)C(=O)CC1CCOC2(CCN(S(=O)(=O)c3cn(C)cn3)CC2)C1 (stereo unspecified) do in these assays?
SNCA expr inhib: 14%; HEK293 viab: 13%; IP6K1 inhibitor: 7; KDM5B inh: inactive

How did CN(C)c1ncc2c(n1)C(C)(C(=O)NCc1cccc(Cl)c1)CCC2 (stereo unspecified) do in these assays?
SNCA expr inhib: -15%[87.6 µM]; HEK293 viab: -2%[87.6 µM]; IP6K1 inhibitor: 12; KDM5B inh: 40µM*

What do the screens show for `CCCCCCCn1c(CN2CCN(c3ccccc3F)CC2)nc2c1c(=O)n(C)c(=O)n2C`?
KDM5B inh: inactive

What do the screens show for `CCOc1ccc(-c2cc3c(=O)n(CCNC(=O)c4cnccn4)ccn3n2)cc1`?
SNCA expr inhib: 101%; HEK293 viab: 0%; IP6K1 inhibitor: -10; KDM5B inh: 25µM*

Results for CN(C)c1ncc2c(n1)C(C)(C(=O)NCc1ccc3c(c1)OCO3)CCC2 (stereo unspecified) ?
SNCA expr inhib: -26%[87.6 µM]; HEK293 viab: 3%[87.6 µM]; IP6K1 inhibitor: -3; KDM5B inh: 32µM*

Results for Cc1ccc(C(=O)NCCn2ccn3nc(-c4ccc(C)c(C)c4)cc3c2=O)cc1 ?
SNCA expr inhib: 24%; HEK293 viab: 9%; IP6K1 inhibitor: -12; KDM5B inh: inconclusive

How did Cc1nn(C)c(C)c1-c1ccnc(NCC2CC(=O)N(C3CCCC3)C2)n1 (stereo unspecified) do in these assays?
SNCA expr inhib: -7%; HEK293 viab: 3%; IP6K1 inhibitor: 1; KDM5B inh: 25µM*

What do the screens show for `O=C(O)c1ccccc1Nc1ccccc1`?
SNCA expr inhib: 21%; HEK293 viab: 0%

What do the screens show for `COCc1nn(CC(=O)NC(C)Cc2cc(C)[nH]n2)c(=O)n1-c1ccccc1` (stereo unspecified)?
SNCA expr inhib: -5%; HEK293 viab: 1%; IP6K1 inhibitor: 2; KDM5B inh: inactive

How did CCOc1ccc(N(CCC#N)C(=O)Cn2nc(C(=O)O)c3ccccc3c2=O)cc1 do in these assays?
KDM5B inh: inactive

What do the screens show for `Cc1ccc2[nH]c(=O)c(CCC(=O)NC3CCN(Cc4ccccc4)CC3)cc2c1`?
SNCA expr inhib: 5%; HEK293 viab: 6%; IP6K1 inhibitor: 28; KDM5B inh: 25µM*

Results for CCCCC(=O)Oc1ccc2c(C)cc(=O)oc2c1 ?
KDM5B inh: inactive

What do the screens show for `CC(C)(CNC(=O)NC1CCCC1)C(N)=O`?
KDM5B inh: inactive

What do the screens show for `Cc1nn2c(c1-c1ccccc1N1CCCC1)N(C(=O)C(C)C)CCC2`?
SNCA expr inhib: -26%[87.6 µM]; HEK293 viab: -12%[87.6 µM]; IP6K1 inhibitor: 14; KDM5B inh: inconclusive

How did CC1CCN(CCNC(=O)c2cc3cn(C(C)C)cc3s2)CC1 do in these assays?
SNCA expr inhib: -6%; HEK293 viab: 8%; IP6K1 inhibitor: 3; KDM5B inh: 14µM*

What do the screens show for `C=CCN1CCN(C(=O)c2nnn3cc(-c4ccccc4)[nH]c(=O)c23)CC1`?
SNCA expr inhib: 3%; HEK293 viab: 8%; IP6K1 inhibitor: 2; KDM5B inh: 28µM*

What do the screens show for `c1nc2nc(Nc3ccc(N4CCOCC4)cc3)nc(NC3CCCCC3)c2[nH]1`?
SNCA expr inhib: inconclusive; HEK293 viab: inconclusive; IP6K1 inhibitor: -41*

What do the screens show for `Cc1ccc(C)c(C(=O)NCc2nnc3c(-c4nc(C(C)C)no4)cccn23)c1`?
SNCA expr inhib: 7%; HEK293 viab: 6%; IP6K1 inhibitor: 2; KDM5B inh: inconclusive

What do the screens show for `CCc1ccc(C(=O)COC(=O)c2cccc(Cl)c2Cl)cc1`?
KDM5B inh: inactive

What do the screens show for `Cc1ccccc1OC(=O)c1nc(SCc2ccccc2F)ncc1Cl`?
SNCA expr inhib: 3%; HEK293 viab: inconclusive; IP6K1 inhibitor: -13; KDM5B inh: inactive

Results for COCCNC(=O)c1ccc2c(c1)N(C)C(CC(=O)Nc1ccc(N)nc1)CO2 (stereo unspecified) ?
SNCA expr inhib: 7%; HEK293 viab: -3%; IP6K1 inhibitor: 9; KDM5B inh: 22µM*

How did CC(C)C(=O)N1CCN(c2nccc(Nc3ccccc3Cl)n2)CC1 do in these assays?
SNCA expr inhib: 91%; HEK293 viab: 1%; IP6K1 inhibitor: 17
